Eight compounds from the supplement of paper PMC7380943 can be followed below.

Counter-ions that a name gives are not always drawn. ± gives the standard deviation of the averaged measurements.
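Note: compound given one day ahead of doxycycline, which switches on I-SceI endonuclease to cut the chromosomally integrated reporter and create DSBs.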

This experiment relates to CLZ3 (HCA2 human fibroblast dual HR-NHEJ reporter). The experiment is described as follows: NHEJ repair efficiency (GFP+ cells) relative to control (log10 fold); higher = more non-homologous end joining. The following applies: 5 µM; doxycycline 0.5 ug/mL.
For the compound `CCC(C)C(=O)O[C@@H]1[C@@H](OC(C)=O)[C@]2(C)[C@H](C(C)=O)CC[C@@]23O[C@]32CC[C@H]3C[C@@H](O[C@H]4C[C@@H](OC)[C@H](O[C@@H]5O[C@H](C)[C@@H](O)[C@@H](OC)[C@H]5O)[C@@H](C)O4)CC[C@]3(C)[C@@H]12` (stereo partly drawn) [Tenacissoside H], the “NHEJ repair efficiency (log10)” value is -0.0163.
On to `C[C@H]1C(=O)O[C@@H]2CCN3CC=C(COC(=O)[C@](C)(O)[C@]1(C)O)[C@H]23` [Monocrotaline], for which the “NHEJ repair efficiency (log10)” value is -0.0165.
The figure for `C/C1=C\C2C(CCC3(CO3)C(O)C3C(O)C(C)CC3(O)C1=O)C2(C)C` (stereo not drawn) [6,17-Epoxylathyrol] is -0.129; for `CCN1C[C@]2(COC)CC[C@H](O)[C@]34C1[C@H]([C@H](OC)[C@H]23)[C@@]1(O)C[C@H](OC)[C@H]2C[C@@H]4[C@@H]1[C@H]2O` [Neoline] it is -0.0435; for `COc1cc([C@H]2OC[C@H]3[C@H]2CO[C@@H]3c2cc(OC)c(O[C@@H]3O[C@H](CO)[C@@H](O)[C@H](O)[C@H]3O)c(OC)c2)cc(OC)c1O[C@@H]1O[C@H](CO)[C@@H](O)[C@H](O)[C@H]1O` [Eleutheroside D] it is 0.0455.
In the case of `CCN1C[C@]2(C)CC[C@H](OC)[C@@]34C1[C@]1(OCO[C@@]15C[C@H](OC)[C@H]1C[C@]3(O)[C@@H]5[C@H]1OC)[C@@H](OC(C)=O)[C@H]24` [Deltaline], the “NHEJ repair efficiency (log10)” value is -0.125.
For `COc1ccc(Cc2nccc3cc(OC)c(OC)cc23)cc1OC` [Papaverine hydrochloride], the “NHEJ repair efficiency (log10)” value was -0.296.
Take `CC(C)c1ccc2c(c1O)CC[C@H]1C3=C(CC[C@]21C)C(=O)OC3` [Triptophenolide]: the “NHEJ repair efficiency (log10)” value is -0.142 ± 0.096.
